Values without a mark were called inactive. Results filed as inconclusive are left out. The source made the active and inactive calls. Unless noted, the call rests on the fitted dose curve; in most records, active means well fitted curve in the direction sought with a large enough effect; inconclusive means small, poorly fitted or top-dose-only effect, or another doubt; inactive means no such curve, though single readings can be large; an effect the other way counts as inactive or inconclusive.
Legend:
[1] = molecular target: Lysosomal acid glucosylceramidase (Homo sapiens) (UniProt P04062); assay: Glucocerebrosidase-p2 (AID 348; in the data active means potency below about 10 µM; further: potency means the concentration at half of the fitted maximal effect); conditions: purified GBA, blue fluorogenic substrate, 40 min
In short: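 Compounds titrated from 0.6 nM upwards against 0.2 nM enzyme in pH 5.9 citric acid/KH2PO4, taurocholate, tween-20; blue fluorogenic substrate 80 uM, 40 min room temperature, stopped and read Ex 365/Em 440 for AC50.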

[2] = AP1 Signaling Pathway (AID 357; active means well fitted curve in either direction with a large enough effect, not every such curve was filed as active;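 further: ME-180 reporter cells stimulated with EGF at its EC50 level; on the % scale 0 is the no-effect control and ±100 the full control effect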); conditions: ME-180 AP-1-bla reporter, EGF-induced, beta-lactamase ratio, 5 h; at 7.69 µM (top of the series) unless noted
In short: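 Read-out was the 460nm/530nm emission ratio (excitation 405nm) after CCF4 loading for 2.5 hours at room temperature. Cells carried an AP-1-driven beta-lactamase reporter, were stimulated with EC50 EGF plus compound for 5 hours, and AC50 values came from titrations.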

[3] = molecular target: Cytochrome P450 1A2 (Homo sapiens) (UniProt P05177); assay: p450-cyp1a2 (AID 410; calls by dose curve; further: potency means the concentration at half of the fitted maximal effect); conditions: recombinant CYP1A2, luciferin-ME demethylation, luminescence; series mostly up to 57 µM
In short: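 20nM CYP1A2 with 100uM Luciferin-ME (at Km) in 100mM KPO4; compound preincubated 10 min, NADPH regeneration added, 60 min at room temperature. Luciferin quantified by luminescence after detection reagent; normalized to 57 uM furafylline.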

[4] = Stat Signaling Pathway (AID 446; active means well fitted curve in either direction with a large enough effect, not every such curve was filed as active;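 further: ME-180 cervical cancer cells given 40 pM IL-6 alongside compound; SIE-controlled beta-lactamase reporter measured as 460/530 nm FRET emission ratio; on the % scale 0 is the no-effect control and ±100 the full control effect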); conditions: ME-180 SIE beta-lactamase reporter, IL-6 stimulated, 5 h; at 7.69 µM (top of the series) unless noted
In short: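 IL-6/STAT signaling read in ME-180 cells via an SIE beta-lactamase reporter. Stimulus was 40 pM IL-6 (its AC50) for 5 hrs, so both activation and inhibition register.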

[5] = molecular target: Glucocorticoid receptor (Homo sapiens) (UniProt P04150); assay: GR-GFP Redistribution (AID 450;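 active means compounds whose dose series gives a full or clear partial fitted curve of increased nuclear translocation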; further: potency means the concentration at half of the fitted maximal effect); conditions: U2OS GR-GFP nuclear translocation, laser cytometry, 2 h
[6] = molecular target: Glucocorticoid receptor (Homo sapiens) (UniProt P04150); assay: GR-EFC Redistribution (AID 451; calls by dose curve; further: potency means the concentration at half of the fitted maximal effect); conditions: CHO-K1 GR-EFC translocation, beta-gal luminescence, 2 h
In short: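 CHO-K1 cells stably expressing nuclear-localized β-gal enzyme acceptor and GR fused C-terminally to the enzyme donor fragment; ligand-driven nuclear translocation restores β-gal by complementation. Compounds titrated up to 46 uM final, 2 h at 37 °C; luminescence read.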

[7] = molecular target: Mitogen-activated protein kinase 10 (Mus musculus) (UniProt Q61831); assay: JNK3 AlphaScreen Assay (AID 530; active means well fitted curve in either direction with a large enough effect, not every such curve was filed as active;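 further: kinase came from lysate of stimulated human HepG2 cells; signal reports phosphorylation of biotinylated GST-cJun 1-79 at Ser73 with 10 µM ATP; on the % scale 0 is the no-effect control and ±100 the full control effect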); conditions: JNK3 lysate, c-Jun phosphorylation; series mostly up to 57.1 µM
In short: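 Inhibitors reduce antibody binding to phosphorylated biotin-cJun, lowering AlphaScreen luminescence. Lysates from HepG2 cells pre-activated by IL-1beta plus TNF-alpha supplied JNK3; compounds were titrated.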

[8] = molecular target: 3',5'-cyclic-AMP phosphodiesterase 4B (Homo sapiens) (UniProt Q07343); assay: qHTS Assay for Inhibitors of PDE-IV (AID 607; active means well fitted activation curve with a large enough effect in the main read-out, with a control signal flat, not every such curve was filed as active; further: % of control where 0% means no effect); conditions: HEK293 ACTOne CNG channel cells, membrane potential fluorescence; series mostly up to 22.9 µM
In short: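 Live HEK293 cells with a modified cyclic nucleotide-gated (CNG) channel report intracellular cAMP via membrane-potential dye fluorescence (ex 535/em 590 nm). Endogenous PDE-IV was targeted. Compounds were tested at up to 22.9 uM final; RO 20-1724 100 uM served as control.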

[9] = molecular target: Cytochrome P450 3A4 (Homo sapiens) (UniProt P08684); assay: qHTS Assay for Activators of Cytochrome P450 3A4 (AID 885); conditions: recombinant CYP3A4, Luciferin-PPXE luminescence, 60 min; series mostly up to 57.1 µM; further: nearly all actives have a fitted effect of over 65% in size
In short: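 Quantitative HTS format: compounds preincubated with 20nM human CYP3A4 and Luciferin-PPXE substrate at KM, reaction started by NADPH regeneration, stopped after 60 min, luciferase luminescence read 20 min later.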

[10] = molecular target: Dual specificity protein kinase CLK4 (Homo sapiens) (UniProt Q9HAZ1); assay: qHTS Assay for Inhibitors of CDC-like Kinase 4 (Kinase-Glo Assay) (AID 1770); conditions: recombinant Clk4, Kinase-Glo ATP depletion luminescence; series mostly up to 66.7 µM; further: nearly all actives have a fitted effect of over 65% in size; further: potency means the concentration at half of the fitted maximal effect
In short: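 Readout: Kinase-Glo luminescence from ATP left after a 4.5 h room-temperature reaction of 25 nM Clk4 with 100 uM RS peptide and 1 uM ATP (final). Buffer: 25 mM Tris pH 7.5, 10 mM MgCl2.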

[11] = molecular target: Dual specificity protein kinase CLK4 (Homo sapiens) (UniProt Q9HAZ1); assay: qHTS Assay for Inhibitors of CDC-like Kinase 4 (ADP-Glo Assay) (AID 1771); conditions: recombinant CLK4, ADP-Glo luminescence; series mostly up to 80 µM; further: nearly all actives have a fitted effect of over 70% in size; further: potency means the concentration at half of the fitted maximal effect
In short: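 25 nM Clk4 with 100 uM RS repeat peptide and 1 uM ATP (final) in buffer with 2 mM MgCl2, 0.5 mM EGTA, 2.5 mM DTT, 0.01% Triton X-100; 1 h at room temperature; ADP-Glo luminescence for ADP formed.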

[12] = molecular target: Dual specificity protein kinase CLK4 (Homo sapiens) (UniProt Q9HAZ1); assay: qHTS Assay for Inhibitors of CDC-like Kinase 4 (ADP-FP Assay) (AID 1795); conditions: Transcreener ADP fluorescence polarization; series mostly up to 50 µM; further: nearly all actives have a fitted effect of over 60% in size; further: potency means the concentration at half of the fitted maximal effect
In short: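 FP readout: Orange Transcreener ADP2 tracer (4 nM) plus ADP antibody, read after 30 min at room temperature. Kinase step: 6.25 nM Clk4, 100 uM RS peptide, 1 uM ATP, pH 7.5, 1 h.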

[13] = molecular target: Ubiquitin carboxyl-terminal hydrolase 1 (Homo sapiens) (UniProt O94782); assay: Inhibitors of USP1/UAF1: Pilot qHTS (AID 504865); conditions: purified USP1/UAF1, Ub-rhodamine cleavage fluorescence; series mostly up to 54.9 µM;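 further: rhodamine fluorescence freed from ubiquitin-rhodamine substrate followed over time; top concentration of the series differs between compounds; on the % scale 0 is the no-effect control and ±100 the full control effect; nearly all actives have a fitted effect of over 35% in size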
In short: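 1nM USP1/UAF1 + cpd, 15 min RT; start w/ Ub-Rho 150nM final; kinetic FL 480/540 nm, 6 reads q60 s. Buffer 50mM HEPES pH 7.8, 0.5mM EDTA, 1mM TCEP, 0.01% Tween-20, 0.1 mg/ml BSA.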

[14] = Primary qHTS for small molecule stabilizers of the endoplasmic reticulum resident proteome: Secreted ER Calcium Modulated Protein (SERCaMP) assay (AID 1508630); conditions: SH-SY5Y GLuc-SERCaMP (Gaussia luciferase released on ER calcium loss) secretion, thapsigargin, luminescence; series mostly up to 38.4 µM; further: on the % scale 0 is the no-effect control and ±100 the full control effect
In short: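 GLuc-SERCaMP-expressing SH-SY5Y cells, pretreated 16 h with compound, are challenged with thapsigargin to empty ER calcium stores; after 4 h, coelenterazine is added directly to the medium and luminescence is imaged.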

[15] = molecular target: Cytochrome P450 3A4 (Homo sapiens) (UniProt P08684); assay: qHTS Assay for Inhibitors and Substrates of Cytochrome P450 3A4 (AID 884); conditions: recombinant CYP3A4, Luciferin-PPXE luminescence; series mostly up to 57.1 µM; further: potency means the concentration at half of the fitted maximal effect; nearly all actives have a fitted effect of over 50% in size
In short: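 20 nM human CYP3A4 with 25 uM Luciferin-PPXE (at KM) in 200 mM KPO4, preincubated 10 min with compound; NADPH regeneration started a 60 min RT reaction. Luciferin detected by luminescence, normalized to 57 uM ketoconazole as full inhibition.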

[16] = qHTS Assay for Identification of Small Molecule Agonists for Hypoxia Response Element Signaling Pathway (AID 914; active means well fitted activation curve with a large enough effect in the signal ratio, with a control signal flat, not every such curve was filed as active; the % refers to the signal ratio; further: % of control where 0% means no effect); conditions: ME-180 (cervical carcinoma) HRE-bla reporter, beta-lactamase ratio, CoCl2, 17 h; activation: stronger effect = higher value
In short: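 Read-out: CCF4 FRET ratio of 460nm to 530nm emission (excitation 405nm) after 2.5 hours at room temperature, taken from HRE-bla ME-180 cells that had been exposed to compound and EC50 CoCl2 for 17 hours.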

Lysosomal acid glucosylceramidase (Homo sapiens), sequence (P04062 whole entry, looked up): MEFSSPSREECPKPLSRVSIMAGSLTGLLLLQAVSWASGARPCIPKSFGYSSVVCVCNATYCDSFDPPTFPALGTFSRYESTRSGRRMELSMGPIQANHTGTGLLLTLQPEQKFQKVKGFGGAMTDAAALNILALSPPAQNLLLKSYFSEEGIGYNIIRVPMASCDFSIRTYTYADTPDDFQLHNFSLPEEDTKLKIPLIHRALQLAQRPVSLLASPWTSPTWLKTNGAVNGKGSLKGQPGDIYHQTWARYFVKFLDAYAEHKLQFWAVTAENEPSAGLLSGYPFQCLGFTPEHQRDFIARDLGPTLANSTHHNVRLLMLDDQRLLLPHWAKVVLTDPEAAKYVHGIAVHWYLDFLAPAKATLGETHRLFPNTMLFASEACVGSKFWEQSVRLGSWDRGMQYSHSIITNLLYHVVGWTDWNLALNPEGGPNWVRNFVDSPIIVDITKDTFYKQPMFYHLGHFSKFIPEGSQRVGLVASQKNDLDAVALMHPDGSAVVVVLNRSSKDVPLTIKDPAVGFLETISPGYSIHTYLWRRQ
Cytochrome P450 1A2 (Homo sapiens), sequence (P05177 whole entry, looked up): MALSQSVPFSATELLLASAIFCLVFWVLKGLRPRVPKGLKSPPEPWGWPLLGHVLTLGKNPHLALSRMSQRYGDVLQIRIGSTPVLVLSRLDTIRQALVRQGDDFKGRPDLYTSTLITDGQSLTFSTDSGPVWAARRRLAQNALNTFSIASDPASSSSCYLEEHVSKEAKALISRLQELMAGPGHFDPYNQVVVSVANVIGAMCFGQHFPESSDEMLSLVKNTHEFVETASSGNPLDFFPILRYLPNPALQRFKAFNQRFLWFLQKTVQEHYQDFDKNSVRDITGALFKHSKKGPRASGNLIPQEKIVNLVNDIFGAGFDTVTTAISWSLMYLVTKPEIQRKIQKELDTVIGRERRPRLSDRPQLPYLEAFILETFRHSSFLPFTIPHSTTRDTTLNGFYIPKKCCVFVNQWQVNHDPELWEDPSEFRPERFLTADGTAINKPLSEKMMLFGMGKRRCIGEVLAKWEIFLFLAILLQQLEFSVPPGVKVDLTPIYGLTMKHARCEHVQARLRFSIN
Glucocorticoid receptor (Homo sapiens), sequence (P04150 whole entry, looked up, the tested form may be a part): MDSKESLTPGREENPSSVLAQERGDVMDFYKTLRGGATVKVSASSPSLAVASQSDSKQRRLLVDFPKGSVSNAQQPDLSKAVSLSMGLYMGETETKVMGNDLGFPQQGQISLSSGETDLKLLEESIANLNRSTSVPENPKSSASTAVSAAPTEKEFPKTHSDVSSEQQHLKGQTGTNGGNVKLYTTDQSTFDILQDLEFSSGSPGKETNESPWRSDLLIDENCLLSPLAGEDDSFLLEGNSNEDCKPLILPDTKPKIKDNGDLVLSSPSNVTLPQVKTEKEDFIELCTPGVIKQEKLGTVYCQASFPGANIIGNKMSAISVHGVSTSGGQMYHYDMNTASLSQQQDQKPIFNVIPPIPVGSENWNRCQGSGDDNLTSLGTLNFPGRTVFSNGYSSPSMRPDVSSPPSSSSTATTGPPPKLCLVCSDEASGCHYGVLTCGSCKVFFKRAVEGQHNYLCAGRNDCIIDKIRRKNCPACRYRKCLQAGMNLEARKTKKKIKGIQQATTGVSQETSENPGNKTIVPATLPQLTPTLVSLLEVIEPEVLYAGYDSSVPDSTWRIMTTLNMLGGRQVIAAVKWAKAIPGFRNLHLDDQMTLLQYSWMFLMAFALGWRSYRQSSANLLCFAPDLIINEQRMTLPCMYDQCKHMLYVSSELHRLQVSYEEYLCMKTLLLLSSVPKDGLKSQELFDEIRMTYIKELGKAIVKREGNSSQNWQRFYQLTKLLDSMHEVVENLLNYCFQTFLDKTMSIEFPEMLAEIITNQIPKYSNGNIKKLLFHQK
3',5'-cyclic-AMP phosphodiesterase 4B (Homo sapiens), sequence (Q07343 whole entry, looked up): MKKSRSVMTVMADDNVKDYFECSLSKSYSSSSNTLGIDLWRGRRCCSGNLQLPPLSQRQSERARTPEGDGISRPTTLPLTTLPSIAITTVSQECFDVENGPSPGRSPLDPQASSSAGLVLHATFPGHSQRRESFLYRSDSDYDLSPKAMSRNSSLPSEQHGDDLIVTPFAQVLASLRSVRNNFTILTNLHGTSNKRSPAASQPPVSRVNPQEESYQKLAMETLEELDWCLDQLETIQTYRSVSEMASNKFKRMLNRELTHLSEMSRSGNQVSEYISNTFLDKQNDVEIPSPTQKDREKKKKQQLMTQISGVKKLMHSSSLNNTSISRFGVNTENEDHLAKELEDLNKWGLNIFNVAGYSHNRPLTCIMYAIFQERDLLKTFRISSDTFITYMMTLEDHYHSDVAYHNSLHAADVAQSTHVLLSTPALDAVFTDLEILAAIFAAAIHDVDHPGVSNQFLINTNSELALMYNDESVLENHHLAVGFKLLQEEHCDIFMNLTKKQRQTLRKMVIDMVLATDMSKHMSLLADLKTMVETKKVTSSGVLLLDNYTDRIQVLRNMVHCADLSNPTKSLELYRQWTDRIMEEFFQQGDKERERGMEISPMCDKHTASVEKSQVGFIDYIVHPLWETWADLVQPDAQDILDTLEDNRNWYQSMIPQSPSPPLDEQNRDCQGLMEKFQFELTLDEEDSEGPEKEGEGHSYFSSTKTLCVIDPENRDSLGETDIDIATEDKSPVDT
Dual specificity protein kinase CLK4 (Homo sapiens), sequence (Q9HAZ1 whole entry, looked up): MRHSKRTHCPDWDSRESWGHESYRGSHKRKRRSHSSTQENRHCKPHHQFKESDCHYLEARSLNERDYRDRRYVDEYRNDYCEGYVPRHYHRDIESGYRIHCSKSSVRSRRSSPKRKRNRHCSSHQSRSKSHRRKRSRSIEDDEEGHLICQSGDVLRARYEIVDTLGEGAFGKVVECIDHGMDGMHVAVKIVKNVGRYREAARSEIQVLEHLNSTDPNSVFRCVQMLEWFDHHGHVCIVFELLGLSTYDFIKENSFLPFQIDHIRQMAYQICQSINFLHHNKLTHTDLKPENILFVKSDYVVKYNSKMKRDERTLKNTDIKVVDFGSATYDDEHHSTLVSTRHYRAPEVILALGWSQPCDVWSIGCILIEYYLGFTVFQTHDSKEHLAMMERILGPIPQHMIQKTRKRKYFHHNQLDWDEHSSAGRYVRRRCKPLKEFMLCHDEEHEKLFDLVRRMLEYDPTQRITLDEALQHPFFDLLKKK
Cytochrome P450 3A4 (Homo sapiens), sequence (P08684 whole entry, looked up): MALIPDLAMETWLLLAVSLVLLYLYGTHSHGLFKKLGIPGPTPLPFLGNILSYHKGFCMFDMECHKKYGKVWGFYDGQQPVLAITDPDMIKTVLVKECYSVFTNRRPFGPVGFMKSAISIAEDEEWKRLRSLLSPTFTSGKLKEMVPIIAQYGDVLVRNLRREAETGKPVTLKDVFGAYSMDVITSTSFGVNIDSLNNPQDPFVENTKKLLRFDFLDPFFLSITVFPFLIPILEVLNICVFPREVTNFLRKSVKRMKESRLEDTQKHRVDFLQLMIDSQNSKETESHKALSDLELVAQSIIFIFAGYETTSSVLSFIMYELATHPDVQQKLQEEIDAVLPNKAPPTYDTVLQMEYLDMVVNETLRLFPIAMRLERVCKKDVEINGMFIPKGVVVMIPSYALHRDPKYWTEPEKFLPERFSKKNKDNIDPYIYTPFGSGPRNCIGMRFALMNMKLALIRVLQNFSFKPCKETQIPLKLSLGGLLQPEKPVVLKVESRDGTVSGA
Ubiquitin carboxyl-terminal hydrolase 1 (Homo sapiens), sequence (O94782 whole entry, looked up): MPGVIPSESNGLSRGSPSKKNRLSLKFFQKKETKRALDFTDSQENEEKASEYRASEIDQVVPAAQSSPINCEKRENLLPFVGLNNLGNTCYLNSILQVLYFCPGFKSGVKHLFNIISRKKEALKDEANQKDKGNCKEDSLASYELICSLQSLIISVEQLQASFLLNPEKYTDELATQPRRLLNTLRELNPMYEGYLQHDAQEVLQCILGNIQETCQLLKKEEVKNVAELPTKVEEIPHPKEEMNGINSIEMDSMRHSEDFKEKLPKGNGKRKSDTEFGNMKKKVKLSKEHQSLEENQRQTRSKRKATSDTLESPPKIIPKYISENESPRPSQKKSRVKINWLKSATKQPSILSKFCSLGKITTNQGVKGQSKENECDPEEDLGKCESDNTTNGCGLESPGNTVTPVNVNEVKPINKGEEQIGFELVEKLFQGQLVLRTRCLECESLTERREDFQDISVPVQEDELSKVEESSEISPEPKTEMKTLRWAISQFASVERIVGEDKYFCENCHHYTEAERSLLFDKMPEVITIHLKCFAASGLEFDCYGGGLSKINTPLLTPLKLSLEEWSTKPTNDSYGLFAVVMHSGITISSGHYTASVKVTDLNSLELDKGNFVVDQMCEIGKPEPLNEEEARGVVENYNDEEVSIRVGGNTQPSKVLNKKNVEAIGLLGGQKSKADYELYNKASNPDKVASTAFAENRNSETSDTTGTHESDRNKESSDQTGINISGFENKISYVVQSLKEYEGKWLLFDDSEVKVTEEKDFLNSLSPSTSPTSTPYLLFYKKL

| SMILES | Potency [1] | activity change, negative = inhibition [2] | Potency [3] | activity, negative = inhibition [4] | Potency [5] | Potency [6] | Potency [7] | Potency [8] | Potency [9] | Potency [10] | Potency [11] | Potency [12] | Potency [13] | outcome [14] | Potency [15] | activation [16] |
| --- | --- | --- | --- | --- | --- | --- | --- | --- | --- | --- | --- | --- | --- | --- | --- | --- |
| Cc1noc(C)c1-c1ccc2ncnc(NCCN3CCOCC3)c2c1 | > 11.4 µM | 1.93% | 15.8 µM (active) | -22.6% | > 46 µM | > 46 µM | inactive | inactive | inactive | 8.91 µM (active) | 6.31 µM (active) | 8.91 µM (active) | inactive | inactive | – | – |
| COc1ccccc1-c1cncnc1N(C)Cc1ccco1 | > 11.4 µM | -9.6% | 15.8 µM (active) | 17% | > 46 µM | > 46 µM | inactive | inactive | inactive | inactive | inactive | inactive | inactive | inactive | 1.26 µM (active) | -12.2% |
| FC(F)(F)c1ccccc1-c1cncnc1NCc1cccs1 | > 11.4 µM | 10.5% | 20 µM (active) | -1.4% | > 46 µM | > 46 µM | inactive | – | inactive | inactive | inactive | inactive | inactive | inactive | 0.251 µM (active) | – |
| CN(Cc1ccco1)c1ccnc(-c2cccc(C#N)c2)n1 | > 11.4 µM | -18.2% | 0.398 µM (active) | 2.59% | > 46 µM | > 46 µM | inactive | inactive | inactive | 14.1 µM (active) | 15.8 µM (active) | 14.1 µM (active) | inactive | inactive | – | – |
| COc1ccc(-c2nc3cnc(N(C)C)nc3n(Cc3cccs3)c2=O)cc1 | > 11.4 µM | 17.1% | 1.58 µM (active) | – | > 9.22 µM | > 46 µM | – | – | inactive | inactive | inactive | inactive | inactive | inactive | – | – |
| CN(C)c1ncc2nc(-c3cccc(C#N)c3)c(=O)n(C[C@H]3CCCO3)c2n1 | > 11.4 µM | -22.3% | 3.16 µM (active) | 1.32% | > 9.22 µM | > 46 µM | inactive | inactive | – | inactive | inactive | inactive | inactive | inactive | – | – |

From PubChem BioAssay (NCATS)
